Drawing on PubChem BioAssay (EPA / NIEHS), this text covers outcome and AC50 for 18 molecules.

Read-out in experiment [1]: Interleukin 17F (IL17F), IL17F (gene 112744)
The experiment in a line: BSK_BT_xIL17F: BioMAP Diversity Plus: BT Assay for Interleukin 17F (IL17F) Biomarker Activity (AID 2284243). As to conditions: primary human B cells with PBMC. The method in brief: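 B cell/PBMC co-culture (human primary), 24 h compound exposure; sIL-17F by Luminex xMAP; gain-of-signal fit vs DMSO baseline.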

Read-out in experiment [2]: Interleukin 2 (IL2), IL2 (gene 3558)
The experiment in a line: BSK_BT_xIL2: BioMAP Diversity Plus: BT Assay for Interleukin 2 (IL2) Biomarker Activity (AID 2284245). As to conditions: primary human B cells with PBMC. The method in brief: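 Co-cultures of primary human B cells and PBMC are treated with chemical and sampled at 24 h. IL-2 secretion is quantified by Luminex xMAP, with DMSO-treated wells as baseline.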

Read-out in experiment [3]: Basic fibroblast growth factor (bFGF), FGF2 (gene 2247)
The experiment in a line: BSK_MyoF_bFGF: BioMAP Diversity Plus: MyoF Assay for Basic fibroblast growth factor (bFGF) Biomarker Activity (AID 2284246). As to conditions: primary human lung fibroblasts. The gist of the method: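 Fibroblasts from human lung, 24 h dosing. bFGF by ELISA; gain of signal over DMSO.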

Read-out in experiment [4]: Collagen IV, COL4A1 (gene 1282)
The experiment can be described thus: BSK_MyoF_CollagenIV: BioMAP Diversity Plus: MyoF Assay for Collagen IV Biomarker Activity (AID 2284247). As to conditions: primary human lung fibroblasts. The method in brief: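 Lung fibroblasts (human primary) treated with chemicals were assayed after 24 h for Collagen IV using an ELISA, with DMSO serving as negative control and baseline for a positive-direction fit.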

Read-out in experiment [5]: Monokine induced gamma interferon (MIG), CXCL9 (gene 4283)
The experiment can be described thus: BSK_KF3CT_MIG: BioMAP Diversity Plus: KF3CT Assay for Monokine induced gamma interferon (MIG) Biomarker Activity (AID 2284248). The conditions noted are these: primary human keratinocytes with fibroblasts. The gist of the method:
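Human keratinocyte plus foreskin fibroblast primary co-culture dosed with test chemical for 24 h; MIG level measured by ELISA and fitted in the positive direction against DMSO as baseline.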

Read-out in experiment [6]: Vascular cell adhesion molecule 1 (VCAM1), VCAM1 (gene 7412)
The experiment in a line: BSK_BF4T_VCAM1: BioMAP Diversity Plus: BF4T Assay for Vascular cell adhesion molecule 1 (VCAM1) Biomarker Activity (AID 2284249). As to conditions: primary human bronchial epithelial cells with fibroblasts. The gist of the method: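 Cell-surface VCAM-1 quantified by ELISA after 24 h chemical exposure of human bronchial epithelial/dermal fibroblast co-cultures, with SRB staining in parallel wells for cytotoxicity; DMSO baseline, positive-direction fitting.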

Read-out in experiment [7]: Collagen I, COL1A1 (gene 1277)
The experiment can be described thus: BSK_hDFCGF_CollagenI: BioMAP Diversity Plus: hDFCGF Assay for Collagen I Biomarker Activity (AID 2284250). As to conditions: primary human foreskin fibroblasts. The gist of the method:
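Readout: Collagen I by ELISA after 24 h compound treatment of primary human foreskin fibroblasts. Endpoint analysed for increases relative to DMSO; total protein by SRB in parallel wells flagged cytotoxicity.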

Read-out in experiment [8]: Interferon-inducible T-cell alpha chemoattractant (ITAC), CXCL11 (gene 6373)
The experiment in a line: BSK_hDFCGF_ITAC: BioMAP Diversity Plus: hDFCGF Assay for Interferon-inducible T-cell alpha chemoattractant (ITAC) Biomarker Activity (AID 2284251). As to conditions: primary human foreskin fibroblasts. The method in brief: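 I-TAC levels were read by ELISA on human dermal foreskin fibroblast primary cultures 24 h after dosing, analysed against DMSO in the positive direction. Cytotoxicity was assessed alongside by sulforhodamine B total-protein staining.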

Read-out in experiment [9]: Plasminogen activator inhibitor-1 (PAI1), SERPINE1 (gene 5054)
The experiment in a line: BSK_KF3CT_PAI1: BioMAP Diversity Plus: KF3CT Assay for Plasminogen activator inhibitor-1 (PAI1) Biomarker Activity (AID 2284252). The conditions noted are these: primary human keratinocytes with fibroblasts. The method in brief: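 In this co-culture of primary human keratinocytes and foreskin fibroblasts, PAI-1 was measured by ELISA at 24 h and fitted upward from DMSO.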

The structures appear in SMILES notation. Where “and” joins values, the source holds several entries; their conditions need not be identical. Identical values can stand only once. Some compounds were tested as several samples or in several runs, with calls that do not always agree. Calls of active or inactive are those of the source. How the source made its calls: active means hit-call score of the fitted dose curve at least 0.9, where 1 is the maximum; inactive means score below 0.9.

Turning to `FC(F)(F)C(F)(F)C(F)(F)C(F)(F)CCI`, the outcome in experiment [1], in experiment [2], in experiment [3], in [4], in experiment [5] and in [6] was inactive. Besides, the result in experiment [7], in experiment [8] and in experiment [9] was inactive.
As a reminder, the AC50 is the concentration giving half of the maximal activity seen. As to `CCCCCCCOC(=O)c1ccccc1C(=O)OCCCCCCC`, the concentration at half-maximal activity (AC50) in experiment [1] was 12.2 µM (active); in experiment [2] it was 17.5 µM (active). Also, the outcome in experiment [3] and in experiment [4] was inactive.
Regarding `FC1CC(F)(F)C(F)(F)C1(F)F` (stereo not given), the outcome in experiment [1], in experiment [2], in experiment [3], in experiment [4], in experiment [5] and in [6] was inactive. Moreover, the result in experiment [7], in experiment [8] and in experiment [9] was inactive.
Take `CC(C)(C)C(=O)CC(=O)C(F)(F)C(F)(F)C(F)(F)F`: the outcome in [1], in experiment [2], in experiment [3], in [4], in experiment [5] and in [6] was inactive. Also, the result in experiment [7], in experiment [8] and in [9] was inactive.
Regarding `O=C(O)C(F)(F)C(F)(F)F`, the result in [1], in experiment [2], in [3], in experiment [4], in [5] and in [6] was inactive. Further, the result in [7], in experiment [8] and in experiment [9] was inactive.
For the molecule `Nc1ccc([N+](=O)[O-])cc1O`, the outcome in [1], in [2], in experiment [3] and in experiment [4] was inactive.
In the case of `COC(=O)CCC(F)(F)C(F)(F)C(F)(F)C(F)(F)F`, the result in experiment [1], in experiment [2], in experiment [3], in experiment [4], in experiment [5] and in [6] was inactive. Further, the outcome in [7], in [8] and in experiment [9] was inactive.
Turning to `C=CC/C=C/C/C=C/C/C=C/C`, the outcome in [1], in [2], in experiment [3] and in [4] was inactive.
Turning to `FC(F)(I)C(F)(F)C(F)(F)C(F)(F)I`, the AC50 in experiment [1] was 30 µM (active) and 47.7 µM (active) and 43.1 µM (active); in experiment [2], 54.7 µM (active) and 47.8 µM (active) and 43.6 µM (active); in [3], 51.4 µM (active) and 45.9 µM (active); in experiment [4], 50.6 µM (active) and 50.7 µM (active) and 51.6 µM (active); in experiment [5], 58.1 µM (active) and 47.2 µM (active) and 51.6 µM (active); in experiment [6], 41.5 µM (active) and 47 µM (active) and 30 µM (active). Also, the AC50 in experiment [8] was 29.2 µM (active) and 46.2 µM (active) and 52 µM (active); in experiment [9], 52.5 µM (active) and 47 µM (active) and 54.9 µM (active). In experiment [7], the outcome was inactive.
With `O=C(O)C(F)(F)C(F)(F)C(F)(F)C(F)(F)C(F)(F)C(F)(F)C(F)(F)C(F)(F)C(F)(F)C(F)(F)C(F)(F)C(F)(F)F`, the result in [1], in experiment [2], in experiment [3], in experiment [4], in experiment [5] and in experiment [6] was inactive. In addition, the outcome in [7], in experiment [8] and in [9] was inactive. For the same molecule, the AC50 was 20.5 µM (active) in [5] and 3.49 µM (active) in experiment [8].
On to `FC(F)(Br)C(F)(F)C(F)(F)C(F)(F)C(F)(F)C(F)(F)Br`, for which the outcome in [1], in [2], in experiment [3], in experiment [4], in experiment [5] and in experiment [6] was inactive. For the same molecule, the result in [7], in experiment [8] and in [9] was inactive.
Regarding `CCN(CC)c1ccc2c(C)cc(=O)oc2c1`, the outcome in [1], in experiment [2], in experiment [3] and in [4] was inactive.
In the case of `CCCCCCOC(=O)c1ccccc1O`, the result in [5] and in experiment [9] was inactive. The AC50 was 18.7 µM (active) and 10.1 µM (active) in experiment [7]; 40.7 µM (active) and 45.2 µM (active) in experiment [8]; 17.4 µM (active) in experiment [9].
Turning to `O=C(O)C(F)(F)C(F)(F)C(F)(F)C(F)(F)C(F)(F)C(F)(F)C(F)(F)C(F)(F)Cl`, the outcome in experiment [1], in experiment [2], in [3], in experiment [4], in experiment [6] and in [7] was inactive. The AC50 was 7.89 µM (active) in experiment [4]; 45.7 µM (active) and 54.2 µM (active) in [5]; 7.26 µM (active) in experiment [6]; 29 µM (active) and 36.7 µM (active) in experiment [8]; 32.8 µM (active) and 37.8 µM (active) in [9].
`FC(F)(F)C(F)(F)C(F)(F)C(F)(F)C(F)(F)C(F)(F)C(F)(F)I`: the outcome in [1], in [2], in experiment [3], in experiment [5], in experiment [6] and in experiment [7] was inactive. In addition, the result in [8] and in experiment [9] was inactive. The AC50 in experiment [4] was 4.81 µM (active) and 1.16 µM (active).
With `O=C(O)C(F)(F)C(F)(F)C(F)(F)C(F)(F)C(F)(F)C(F)(F)C(F)(F)C(F)(F)C(F)(F)C(F)F`, the outcome in experiment [1], in experiment [2], in experiment [3], in [6] and in experiment [7] was inactive. Besides, the AC50 in [4] is 8.18 µM (active) and 8.12 µM (active); in experiment [5], 49.3 µM (active) and 48 µM (active); in experiment [6], 7.76 µM (active); in experiment [8], 12.8 µM (active) and 5.95 µM (active); in experiment [9] it was 19.3 µM (active) and 13.8 µM (active).
As for `OCC(F)(F)C(F)(F)C(F)(F)C(F)(F)C(F)(F)C(F)(F)F`, the AC50 in experiment [1] is 43.8 µM (active) and 40.2 µM (active); in experiment [8], 49.4 µM (active). Further, the outcome in [2], in experiment [3], in experiment [4], in experiment [5], in experiment [6] and in [7] was inactive. Besides, the result in experiment [8] and in experiment [9] was inactive.
Regarding `O=P(O)(O)OCCC(F)(F)C(F)(F)C(F)(F)C(F)(F)C(F)(F)C(F)(F)F`, the result in [1], in experiment [2], in experiment [3], in experiment [4], in [5] and in experiment [6] was inactive. Also, the result in experiment [7], in [8] and in [9] was inactive. Besides, the AC50 in [8] was 5.83 µM (active).
